Compound activity as filed in PubChem.
Sampled rows, rich in hits. Any-hit rate of the full collection: about 0.9%.
RXFP1 agonist: RXFP1 (human) receptor agonism; Q9HBX9; HEK293T-RXFP1 cAMP TR-FRET, 30 min; response scale: percent of porcine relaxin response, buffer zero; Potency, µM (highest dose often 57.5 µM), for the others: at the highest dose activation, hits mostly activators; 0.3% of 370,000 active; active means well fitted activation curve with a large enough effect; inconclusive means small, poorly fitted or top-dose-only effect; further: potency means the concentration at half of the fitted maximal effect; on the % scale 0 is the no-effect control and ±100 the full control effect; nearly all actives have a fitted effect of over 60% in size
Target sequence (Q9HBX9 whole entry, looked up): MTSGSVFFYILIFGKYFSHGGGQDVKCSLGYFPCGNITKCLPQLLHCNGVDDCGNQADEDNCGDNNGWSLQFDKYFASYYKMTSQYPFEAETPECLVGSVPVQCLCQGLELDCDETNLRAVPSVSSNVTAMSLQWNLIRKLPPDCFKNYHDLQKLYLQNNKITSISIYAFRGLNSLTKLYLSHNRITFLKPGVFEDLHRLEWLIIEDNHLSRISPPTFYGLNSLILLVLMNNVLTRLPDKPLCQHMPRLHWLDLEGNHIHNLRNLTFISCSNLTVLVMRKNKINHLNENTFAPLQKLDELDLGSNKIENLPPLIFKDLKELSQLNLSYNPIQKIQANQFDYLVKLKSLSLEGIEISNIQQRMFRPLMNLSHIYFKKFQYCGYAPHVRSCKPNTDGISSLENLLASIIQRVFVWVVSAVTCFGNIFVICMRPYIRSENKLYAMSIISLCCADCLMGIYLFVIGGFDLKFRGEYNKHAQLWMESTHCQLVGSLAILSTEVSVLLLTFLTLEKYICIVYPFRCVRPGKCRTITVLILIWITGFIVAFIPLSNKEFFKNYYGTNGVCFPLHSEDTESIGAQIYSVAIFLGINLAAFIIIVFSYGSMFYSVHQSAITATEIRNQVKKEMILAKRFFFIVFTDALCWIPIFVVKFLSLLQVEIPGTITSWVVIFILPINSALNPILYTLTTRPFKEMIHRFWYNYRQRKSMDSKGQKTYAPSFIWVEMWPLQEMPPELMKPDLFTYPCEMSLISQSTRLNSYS
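HEK293 cells stably expressing RXFP1, treated 30 min at 37C with compounds plus PDE4 inhibitor Ro 20174; cAMP measured by HTRF TR-FRET. Normalized to buffer and 29 nM porcine relaxin; EC50 by Hill fit.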
gsp antag: antagonists of gsp mutant (McCune-Albright syndrome); gsp-mutant cells, cAMP HTRF, 30 min; Potency, µM (titrated, usually from 76.9 µM), without a hit: at the top dose activity change, negative = inhibition, most hits filed as inhibitors; 0.4% of 340,000 active; AID 624288; calls by dose curve; cell line not stated here;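 further: intracellular cAMP measured with PDE inhibitor Ro 20-1724 present during compound exposure; potency means the concentration at half of the fitted maximal effect; on the % scale 0 is the no-effect control and ±100 the full control effect; nearly all actives have a fitted effect of over 65% in size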
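Cells in G418 medium, seeded 16-24 h, 37C; buffer exchange to DPBS + 1 mM CaCl2, 0.5 mM MgCl2, 0.05% BSA; cpds in DMSO + […] (300 uM stock), 30 min 37C; HTRF cAMP detection.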
RXFP1 antagonist: antagonists of human relaxin receptor RXFP1; HEK293-RXFP1, relaxin-stimulated cAMP HTRF, 30 min; hits give low values; activity change, negative = inhibition, % at 57.5 µM; 0.59% of 350,000 active;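 active means activity change of -60% or lower, but not beyond a set lower limit; inconclusive means change between -60% and -40%, or beyond the set limit; inactive means change above -40%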; further: on the % scale 0 is the no-effect control and ±100 the full control effect
gsp ag: agonists of gsp mutant (McCune-Albright syndrome) | gsp mutant cells, cAMP HTRF, 30 min | Potency, µM (top dose mostly 76.9 µM), for inactives: top-dose activation (cAMP increase), most hits filed as activators | 0.13% of 340,000 active | AID 624287; active means well fitted activation curve with a large enough effect; inconclusive means small, poorly fitted or top-dose-only effect, or another doubt; inactive means no such curve, though single readings can be large or run the other way; cell line not stated here;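 further: phosphodiesterase inhibitor Ro 20-1724 added with compounds to block cAMP breakdown; potency means the concentration at half of the fitted maximal effect; nearly all actives have a fitted effect of over 60% in size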
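Cells stably selected in G418 were plated at 2000/well, grown 16-24 hr, then given compounds in DMSO with the PDE inhibitor […] (300 uM solution added) for 30 min at 37C; cAMP was read by HTRF.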
An asterisk follows results filed as active; [ ] = dose if it differs, or a comment.

For COc1ccc2cc(C(=O)NCc3ccc4c(c3)CCN4C(=O)c3ccc(F)cc3)[nH]c2c1 the results were RXFP1 agonist 13.3% and RXFP1 antagonist -29.8.
For Fc1ccc(-n2c(-c3ccc4c(c3)OCO4)n[nH]c2=S)cc1Cl the results were RXFP1 agonist 4.4%, gsp antag 1.0%, RXFP1 antagonist -24.6 and gsp ag inconclusive.
CCCNC(=O)c1ccc(-n2c(-c3ccccc3)cc3c2CCC(C)C3)cc1 (stereo unspecified) was read as RXFP1 agonist -2.7% and RXFP1 antagonist -35.8.
N#Cc1c(N)[nH]c(=S)c(C#N)c1-c1ccccc1 was read as RXFP1 agonist 29.5%, gsp antag 19.9%, RXFP1 antagonist 33.8 and gsp ag 20µM*.
`CC(CN1CCOCC1)C(Cc1ccccc1)(Cc1ccccc1)C(=O)N1CCCC1` (stereo unspecified) gave RXFP1 antagonist 7.7.
Screening Cc1cc(C)cc(NC(=O)CCc2nnc3n(C)c(=O)c4sccc4n23)c1 returned RXFP1 agonist 5.6%.
CC1CCCN(CCCNC(=O)c2nn(C)c3c2CS(=O)(=O)c2ccccc2-3)C1 (stereo unspecified) was read as RXFP1 agonist 3.9%, gsp antag -17.1%, RXFP1 antagonist -83.8* and gsp ag 15.6%.
`COc1ccc(CN(C)CC(=O)Nc2cc3oc4ccccc4c3cc2OC)c(OC)c1` gave RXFP1 agonist 3.1%, gsp antag inconclusive, RXFP1 antagonist -15.2 and gsp ag -26.5%.
Screening Cc1ccc(S(=O)(=O)N2CCN(C(=O)CNC(=O)c3sc4ccccc4c3Cl)CC2)cc1 returned RXFP1 agonist 7.9%, gsp antag -33.2%, RXFP1 antagonist -13.6 and gsp ag 11.2µM*.
For O=C(Nc1ccccc1N1CCOCC1)c1ccccc1NS(=O)(=O)c1ccc(F)c(F)c1 the results were RXFP1 agonist 2.4%, gsp antag 3.55µM*, RXFP1 antagonist 2.0 and gsp ag -31.7%.
COc1cc(OC)c(NC(=O)c2cc3ccccc3cc2O)cc1Cl was read as gsp antag 31.6µM*, RXFP1 antagonist -18.9 and gsp ag -3.9%.
Screening Fc1ccc(Br)cc1C1C=C(c2ccc(Br)s2)Nc2ncnn21 (stereo unspecified) returned RXFP1 agonist 8.6%, gsp antag inconclusive, RXFP1 antagonist -68.2* and gsp ag -6.3%.
Screening COc1ccccc1C(=O)Nc1ccc(C(=O)Nc2ccccc2C(=O)O)cc1 returned RXFP1 agonist 2.0%, gsp antag 35.5µM*, RXFP1 antagonist -18.0 and gsp ag inconclusive.
For CCOC(=O)COc1ccc(S(=O)(=O)NCc2cccnc2)cc1 the results were RXFP1 agonist 2.2%, gsp antag -5.2%, RXFP1 antagonist -12.9 and gsp ag 13.9%.
CC(=O)OCC(=O)[C@@]12N=C(C)O[C@@H]1C[C@H]1[C@@H]3CCC4=CC(=O)C=C[C@]4(C)[C@H]3[C@@H](O)C[C@@]12C was read as RXFP1 antagonist 0.6.
For O=C(C1=C(O)C(=O)N(CCCN2CCOCC2)C1c1ccc(Cl)cc1)c1cc2ccccc2o1 (stereo unspecified) the results were RXFP1 agonist -0.3%, gsp antag 20.2%, RXFP1 antagonist 11.4 and gsp ag 11.2µM*.
CCOC(=O)c1cccc(NS(=O)(=O)c2c(C)nc3sc(C)cn3c2=O)c1 was read as RXFP1 agonist 1.7% and RXFP1 antagonist -33.4.
Screening O=C(Cn1c2ncccc2c(=O)n1-c1ccccc1)NCc1ccccc1Cl returned RXFP1 agonist 0.1% and RXFP1 antagonist -9.8.
For CN(C)S(=O)(=O)c1ccc(Cl)c(C(=O)OCC(=O)NC(=O)NC2CCCC2)c1 the results were RXFP1 agonist 2.4%, gsp antag 1µM*, RXFP1 antagonist -3.9 and gsp ag -9.9%.
`CC1=NNC(=O)/C1=C\c1cn(-c2ccccc2)nc1-c1ccc(F)cc1` gave RXFP1 agonist -0.3%, gsp antag -1.7%, RXFP1 antagonist -61.3* and gsp ag -9.5%[15.4 µM].
Cc1ccccc1N(C(=O)c1snc(C(N)=O)c1N)C(C(=O)NCC1CCCO1)c1ccc(F)cc1 (stereo unspecified) was read as RXFP1 agonist 0.7%, gsp antag -15.3%, RXFP1 antagonist -90.3* and gsp ag 9.5%[15.4 µM].
For Cc1ccccc1C(=O)Nc1ccc(C(=O)N2CCCC(N(C)C)c3ccccc32)cc1 (stereo unspecified) the results were RXFP1 antagonist 1.0.
For CCOC(=O)N1CCc2c(sc3c2c(=O)n(Cc2ccccc2)c(=O)n3CC(=O)Nc2ccc(C)cc2C)C1 the results were RXFP1 agonist 1.4% and RXFP1 antagonist 0.8.
`COc1ccc(CCn2c(=N)c(C(=O)NCC3CCCO3)cc3c(=O)n4cccc(C)c4nc32)cc1` (stereo unspecified) gave RXFP1 agonist 17.8µM*, gsp antag 5.1%, RXFP1 antagonist -0.9 and gsp ag inconclusive.
For CC(C)(C)c1ccc(-c2nc3cc(N)ccc3o2)cc1 the results were RXFP1 agonist 7.8%, gsp antag 1.8%, RXFP1 antagonist -83.7* and gsp ag 17.0%.
Screening CNC(=O)C(C)c1ncc(C(F)(F)F)cc1Cl (stereo unspecified) returned RXFP1 agonist -0.4%, gsp antag 5.1%, RXFP1 antagonist -5.8 and gsp ag -9.7%[15.4 µM].
Screening Cc1cccc(N2CCN(c3ccc(C(=O)O)cc3NC(=O)c3cccc(Cl)c3)CC2C)c1 (stereo unspecified) returned RXFP1 agonist -2.0%.
`O=C(Cn1c(SCC(=O)Nc2ccc(F)cc2)nc2ccccc21)NCc1ccc(Cl)cc1` gave RXFP1 agonist 6.7% and RXFP1 antagonist -11.2.
`O=C(NNc1c2ccccc2nc2ccccc12)c1cccc(O)c1` gave RXFP1 agonist 3.7%, gsp antag -10.9%, RXFP1 antagonist 3.0 and gsp ag 26.7%.
CCOC(=O)NC(=O)/C(C#N)=N/Nc1ccc(F)cc1 was read as RXFP1 agonist 0.3%, gsp antag 25.1µM*, RXFP1 antagonist 5.3 and gsp ag 19.6%.
`Cc1ccc(CN(Cc2ccco2)C(=O)COc2ccc(Cl)cc2)o1` gave RXFP1 agonist -0.7% and RXFP1 antagonist -68.9*.
For Cc1cc(NCCCO)n2nc(-c3cccs3)cc2n1 the results were RXFP1 agonist 0.0%, gsp antag -7.1%, RXFP1 antagonist -0.3 and gsp ag 15.1%[15.4 µM].
COc1ccc2c(c1)c(CC(=O)OC/C=C(\C)CC/C=C(\C)CCC=C(C)C)c(C)n2C(=O)c1ccc(Cl)cc1 was read as RXFP1 antagonist 9.4.
Screening CCOC(=O)c1nnn(-c2nonc2N)c1CN1CCCC1 returned RXFP1 agonist -2.1%, gsp antag 50.1µM*, RXFP1 antagonist 8.3 and gsp ag -57.6%.
For Cc1ccc(CN(Cc2ccco2)C(=O)c2cccc(C)c2)cc1 the results were RXFP1 agonist -1.4% and RXFP1 antagonist -7.4.
For COc1cccc(-n2nnc3c(=O)n(CC(=O)NCC4CCCO4)cnc32)c1 (stereo unspecified) the results were RXFP1 agonist 0.3%, gsp antag 20.7%, RXFP1 antagonist 12.9 and gsp ag 11.2µM*.
For CCOc1ccccc1NC(=O)COC(=O)C(CC)c1ccccc1 (stereo unspecified) the results were RXFP1 agonist 0.6%, gsp antag 10µM*, RXFP1 antagonist -10.8 and gsp ag 25.2%.
